± gives the standard deviation of the averaged measurements. Whole data set: some 25,000 sequences, median “ln(normalized median fluorescence intensity)” near 10, cut for the highest 2% near 12. For the sample, the highest values were picked, then their nearest neighbours and some sequences at random.

In the assay the test system is PfAP2-G AP2 domain (GST-tagged). Put plainly: gcPBM binding intensity (ln(normalized median fluorescence intensity)); higher = stronger DNA binding. In a few lines:
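Probes on an Agilent 4 × 180k array were primer-extended, double-stranded and 36 bp long, taken from intergenic genomic regions, with negative controls added. GST-tagged P. falciparum DNA-binding domains from E. coli, about 25 μg on average, were applied to the array for 1 h in 1× PBS containing 1% milk, 0.2 mg/ml BSA, 0.5% salmon testes DNA and 0.03% Triton X-100. Binding intensity, obtained after Alexa488 anti-GST antibody detection and a 488 nm scan, is the highest Masliner-normalised natural-log median intensity across replicate spots of either probe orientation.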
In the case of “TATATATATATAATGTGTACATACTAAATAGAGGAC [XGTACX_site4153]”, the “gcPBM binding intensity (ln)” value was found to be 11.7 ± 1.1.

In the case of “CCACATATACAAAACACACACACAACGTTTTAATAA [CACACA_site1978]”, the “gcPBM binding intensity (ln)” value was 10.1 ± 0.16.

Regarding “GTATAAAAAAATAAAAGTACAAAAAAAAAAGACTGA [XGTACX_site186]”, the “gcPBM binding intensity (ln)” value turned out to be 11.4 ± 0.77.

Regarding “GAAAGAATAAAATTTACACACATATATATATACATA [CACACA_site2250]”, the “gcPBM binding intensity (ln)” value was found to be 9.745 ± 0.035.

As to “TCCTAATGCTACCACACACACAAAAACAAATAATAA [CACACA_site2610]”, the “gcPBM binding intensity (ln)” value was found to be 10.5 ± 0.57.

Take “TTTTTATTTGGTTGTGTACACATATATATATATATA [CACACA_site5844]”: the “gcPBM binding intensity (ln)” value was found to be 11.6 ± 0.94.

For “CATTATGTTGTAAATACACACATACAGATACATACA [CACACA_site4565]”, the “gcPBM binding intensity (ln)” value was found to be 10.3 ± 0.16.

As for “ATTTTTGTAATTATTTGTACACATTTATTTATGTGT [XGTACX_site1864]”, the “gcPBM binding intensity (ln)” value is 11.5 ± 0.73.

In the case of “CAAATAAAAATAAGGAGTACAATTAAAAAAGGAAGG [XGTACX_site4366]”, the “gcPBM binding intensity (ln)” value stood at 11.6 ± 0.91.

Turning to “TATATAAATATATATGTACACACATATACATGTTGA [CACACA_site9022]”, the “gcPBM binding intensity (ln)” value is 11.3 ± 0.92.

As for “TTTTTTTTTTTAAAATGTACACGTAATTACATATAT [XGTACX_site752]”, the “gcPBM binding intensity (ln)” value was 11.4 ± 0.95.

Take “AATTAACCGTGACACACACACATATAAATATAAATA [CACACA_site7790]”: the “gcPBM binding intensity (ln)” value is 10.3 ± 0.47.

Turning to “AATTTGTTAATATTTTGTACACATAATATAAAAACA [XGTACX_site2224]”, the “gcPBM binding intensity (ln)” value is 11.3 ± 0.89.

Consider “GAACCGTGCAAATGTTGTACACTTTAAAAATATTCT [XGTACX_site4488]”, for which the “gcPBM binding intensity (ln)” value came out at 11.6 ± 0.84.

As to “TATACAATATAAAATACACACGCACCCAAAAAAAAA [CACACA_site9174]”, the “gcPBM binding intensity (ln)” value was 10.6 ± 0.4.

On to “GAAATGTACAAATACGTACACACATATATATATATA [CACACA_site1541]”, for which the “gcPBM binding intensity (ln)” value is 11.6 ± 0.99.

As for “TATATTTTTTTAAAAAGTACTTTGTATATATATATA [XGTACX_site1300]”, the “gcPBM binding intensity (ln)” value came out at 11.1 ± 0.83.

For the sequence “GAATTATAAGAATAAACACACAAGCTTAAAAAAAAA [CACACA_site1204]”, the “gcPBM binding intensity (ln)” value is 9.74 ± 0.18.

With “TTAGTATATTTTTCCTGTACGTACTCAGATACAAAT [XGTACX_site7397]”, the “gcPBM binding intensity (ln)” value came out at 11.7 ± 0.91.

As for “TAAAAATATTTTCATTGTACATATATATAAATATAT [XGTACX_site1123]”, the “gcPBM binding intensity (ln)” value came out at 10.9 ± 0.61.

In the case of “AAAAAAATAAAACACATACATATATGTATATATATA [GTGCAC_negctrl_site390]”, the “gcPBM binding intensity (ln)” value worked out at 9.77 ± 0.2.

In the case of “AATAATAGAAAAAGGTGTACTTATAAACATATACAC [XGTACX_site6921]”, the “gcPBM binding intensity (ln)” value was 11.5 ± 0.83.

As to “AAATAAATCTTATGCACACAAATAATTAATTAAACA [CACACA_site1693]”, the “gcPBM binding intensity (ln)” value worked out at 10.06 ± 0.014.

Take “TTAATATAATAGAAGTGTACACACATATTTATGTGT [XGTACX_site6672]”: the “gcPBM binding intensity (ln)” value came to 11.5 ± 0.78.

Turning to TTACAATAAATTATAGTGCAATATTTTATTTAATAT, the “gcPBM binding intensity (ln)” value was found to be 9.9 ± 0.26.

In the case of “CATCTAAATTGTAGTTGTACACCTTAATCTTATTAC [XGTACX_site7547]”, the “gcPBM binding intensity (ln)” value is 11.7 ± 0.83.

“ATATATATTTTATATTGTACTTATTATTTTTAGGGC [XGTACX_site723]”: the “gcPBM binding intensity (ln)” value came out at 11.4 ± 0.81.

Consider “TATTTTCAAAATGTTGTACACACAAAAAAAAAAAAA [CACACA_site8437]”, for which the “gcPBM binding intensity (ln)” value was found to be 11.5 ± 1.1.

“TATAAGCTAAGTTGTTGTACAAAAAGGAAAAGTATA [XGTACX_site3741]”: the “gcPBM binding intensity (ln)” value was found to be 11.1 ± 0.59.

As to “AAAATTTAAATAGGAAGTACGTTCACTAAGAAAATA [XGTACX_site6546]”, the “gcPBM binding intensity (ln)” value amounted to 11 ± 0.57.

Regarding “AAATATATATTCAAAAGTACACAATTTGTTAATAAT [XGTACX_site8917]”, the “gcPBM binding intensity (ln)” value was found to be 11.4 ± 0.82.

Turning to “TACATACACGGACACACACACATATATATATATATA [CACACA_site5883]”, the “gcPBM binding intensity (ln)” value was found to be 11.3 ± 0.88.

As for “AAAAGAATTTGAAGTCGTACAATATCTATTATATGA [XGTACX_site8275]”, the “gcPBM binding intensity (ln)” value came out at 11.2 ± 0.78.

Turning to “TTTTTTAACCTTTTATGTACACAATATTTAACATTT [XGTACX_site1170]”, the “gcPBM binding intensity (ln)” value is 11.6 ± 0.95.

With “GTATATCACACATTTGCATGTTGTCAATAGTTTATC [TGCATGCA_site134]”, the “gcPBM binding intensity (ln)” value was found to be 10.23 ± 0.014.

With “TATATTTATAGGTACACACACACATATAAATAAATA [CACACA_site6345]”, the “gcPBM binding intensity (ln)” value was 11.3 ± 0.98.

Turning to “ATTATATTATATATATGTACATATATATATCATAAT [XGTACX_site1]”, the “gcPBM binding intensity (ln)” value came out at 11.1 ± 0.66.

As for “TTTTACTCTTAAAATAATAAAAAATATTCACATTTA [CACACA_negctrl_site1508]”, the “gcPBM binding intensity (ln)” value came to 9.63 ± 0.085.

As to “TACATAAATACATACACACACATATAACCAATGTAG [CACACA_site5243]”, the “gcPBM binding intensity (ln)” value was 10.3 ± 0.11.

Regarding “TAAATATAAGTGTACATACACACTTTACAATCTCAT [CACACA_site3006]”, the “gcPBM binding intensity (ln)” value amounted to 11.3 ± 0.72.

Turning to “AAATGGAAAAGGTGTACACAAAAAAAAGGGAAAAGC [CACACA_site5331]”, the “gcPBM binding intensity (ln)” value turned out to be 11.7 ± 1.2.

“AATTCATTTTACCCATGTACACAATTATATTTTATA [XGTACX_site4127]”: the “gcPBM binding intensity (ln)” value stood at 11.6 ± 0.83.

For “AATATCTAAAATGTGTGTACATAATATTTTTAATAT [XGTACX_site3831]”, the “gcPBM binding intensity (ln)” value amounted to 11.7 ± 1.1.

As for “TTTTATACATAAATATGTACGTATATATAATGAATT [XGTACX_site1337]”, the “gcPBM binding intensity (ln)” value was determined as 11.3 ± 0.73.

On to “TCATTTCACAGACACACACACACAAGATATTTCCTT [CACACA_site7774]”, for which the “gcPBM binding intensity (ln)” value was 10.1 ± 0.11.

As to “CATATTCCCCCCCACACACACACACGCATACATACC [CACACA_site7148]”, the “gcPBM binding intensity (ln)” value worked out at 11.8 ± 0.6.

In the case of “CCAACATTTTTTAGAAGTACATTTTTATATTTATTA [XGTACX_site5179]”, the “gcPBM binding intensity (ln)” value was determined as 11.3 ± 0.83.

With “ACAAAATTTACAAAATGTACAAAATTTACAAAATAT [XGTACX_site3542]”, the “gcPBM binding intensity (ln)” value was 10.8 ± 0.49.

Turning to “ATCTAAACCTTTTGAGCACACATATATATATATATA [CACACA_site8526]”, the “gcPBM binding intensity (ln)” value was 10.4 ± 0.3.

“GAATGGACGTTAGGGGGTACGTATAAAATTTATCAA [XGTACX_site683]”: the “gcPBM binding intensity (ln)” value came out at 11.7 ± 0.81.

On to “ATTTTTATTAAAATATGTACGTATTTTACTCATACA [XGTACX_site5330]”, for which the “gcPBM binding intensity (ln)” value was determined as 11.6 ± 0.8.

On to “TTTTAATTTTGTTGTTGTACAAATAACATGTGAGGG [XGTACX_site4401]”, for which the “gcPBM binding intensity (ln)” value turned out to be 11.2 ± 0.83.

On to “TATATATATTTATGTACACACATATATACCTTTCAT [CACACA_site5479]”, for which the “gcPBM binding intensity (ln)” value amounted to 11.4 ± 0.86.

Take “AATGTGTACGCACGCACACACAAAAAAATATATATA [CACACA_site2913]”: the “gcPBM binding intensity (ln)” value was determined as 11.6 ± 1.2.

For “AATGTGAAAACGTGTACACATTTTATTTAATTTATC [CACACA_site5966]”, the “gcPBM binding intensity (ln)” value stood at 11.6 ± 0.98.

For the sequence “TCTTTTGAACAAATTTGTACGTATATAAAAATATTT [XGTACX_site6547]”, the “gcPBM binding intensity (ln)” value was 11.4 ± 0.71.

For “AGAATAAGAATTATTAGTACTTATAAATATTATATT [XGTACX_site7228]”, the “gcPBM binding intensity (ln)” value turned out to be 10.9 ± 0.58.
